Laboratory results from PubChem BioAssay (NCATS).
Records with an inconclusive call do not appear. A call without a number means that no potency is given here. Active and inactive are the calls of the source. The call rests on the fitted dose curve; in most records, active means well fitted cell-killing curve with a large enough effect; inconclusive means small, poorly fitted or top-dose-only effect; inactive means no such curve, though single readings can be large or run the other way.

Assay: MCF7 Cancer Cell Toxicity qHTS against the NCATS CANVASS Library (AID 1347369)
Details: MCF7 viability, ATP luminescence (CellTiter-Glo), 72 h; series mostly up to 46 µM
Method in brief: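 Cells seeded at 500/well, then compound pinned. Plates incubated 72 hr at 37C, 5% CO2. CellTiterGlo added; luminescence read.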
Potency means the concentration at half of the fitted maximal effect.

| SMILES | Potency |
| --- | --- |
| C[n+]1cc2cc(C(N)=O)[nH]c3c(=N)c(Cl)c(N)c1c23 | inactive |
| C/C1=C/[C@@H](C)[C@H](O)[C@@H](O)/C=C/CC/C=C/C(=O)O[C@@H]1[C@H](C)C(=O)CCCC1CC(=O)NC(=O)C1 | inactive |
| O[C@H]1c2ccccc2-c2c3c(cc4c2[C@@H]1NCC4)OCO3 | 29.4 µM (active) |
| CC(C)=CC[C@H]1C[C@@]2(CC=C(C)C)C(=O)[C@](CC=C(C)C)(C(=O)C(C(=O)c3ccccc3)=C2O)C1(C)C | inactive |
| C[C@]12CC[C@]3(C1)[C@H](CC2=O)C[C@@H](OC(=O)c1ccccc1)[C@H]1[C@](C)(C(=O)O)CCC[C@@]13C | inactive |
| CC(=O)O[C@H]1c2ccccc2-c2c3c(cc4c2[C@@H]1N(C(C)=O)CC4)OCO3 | inactive |
| C=C[C@](Cl)(CBr)CCC=C(C)C | inactive |
| C=C1CC[C@@H](Br)C(C)(C)[C@]12CC=C(C)C(=O)C2 | inactive |
| COc1cc2c(cc1OC)[C@@H](c1ccc3c(c1)OCO3)C(C)C(C)C2=O (stereo partly specified) | inactive |
| C[C@H]1C=C[C@H]2CCCC[C@@H]2[C@H]1C(=O)[C@H]1CC2=C(C(=O)O)CCN2C1=O | inactive |
| CC(C)[C@]12CC[C@@]3(C)[C@H](C)CC[C@H](O)[C@@]3(CC1)c1cc3c(cc12)[nH]c1ccccc13 | inactive |
| C/C=C1/CN2C3CC1C1C=CC(=O)N4c5ccccc5[C@@]3(C[C@@H]2C2=C[C@H]3C5CC6N(CC[C@@]67c6ccccc6N(C2=O)[C@@H]37)C/C5=C/C)[C@H]14 (stereo partly specified) | 16.5 µM (active) |
| CC(C)=CCC[C@]12c3cc4c(cc3CC[C@@]1(C)[C@H](C)CC[C@@H]2O)[nH]c1ccccc14 | inactive |
| Oc1ccc(C2Oc3cc(O)c4c(c3[C@@H]2c2cc(O)cc(O)c2)[C@H]2C(c3ccc(O)cc3)c3c(O)cc5c(c3[C@H]2C4c2ccc(O)cc2)[C@H](c2cc(O)cc(O)c2)C(c2ccc(O)cc2)O5)cc1 (stereo partly specified) | inactive |
| C=C(C)CC[C@H](Cc1c(O)cc(O)c2c1O[C@H](c1ccc(O)cc1)CC2=O)C(=C)C | inactive |
| C=CC(CCCCC)C1C(=O)NC(=O)C1C(=O)C1C2C(C)CC(C(=O)O)CC2CC1(O)C(=O)/C=C/C (stereo unspecified) | inactive |
| COc1c(O)cc2c(c1O)C(=O)c1c(coc1C)C2=O | inactive |
| CC(C)C[C@@H]1c2c(O)c(C=O)c(O)c(C=O)c2O[C@]2(C)C=C[C@@H](C(C)C)C[C@H]12 | inactive |
| COc1cc2c(c(O)c1O)C(=O)c1c(coc1C)C2=O | 7.39 µM (active) |
| CO[C@H]1[C@@H](OC(=O)/C(C)=C\[C@@H]2O[C@@H]2[C@H]2O[C@H]2C)[C@H](O)[C@H](OCC23C[C@@H]4[C@H](C)CC[C@H]4C4(C=O)CC2C=C(C(C)C)C34C(=O)O)O[C@@H]1C (stereo partly specified) | inactive |
| CC[C@H]1[C@H](C)[C@H](c2cc(OC)c(OC)cc2OC)[C@@H](C)[C@H](c2cc(OC)c(OC)cc2OC)[C@@]12C=C(OC)C(=O)C=C2OC | inactive |
